Results as given in PMC12864922, “TDP-43 directly inhibits mRNA accumulation in neurites through modulation of mRNA stability”.
In all, about 9,900 sequences were measured (“r (bound/input frequency ratio)”: median about 0.7, highest 2% from about 6.5 on). The list comes from a sample in which the highest values are over-represented; it also holds similar and randomly drawn sequences.

B1: ENSMUSG00000031028.287|Tub (ssRNA)
RNA: GGGAGUUCUACAGUCCGACGAUCGCUUCGAUAUCCGCAUGCUAGGCUGGAUUGAUGUAAAUGGAAGUAGUACUUUAAGAAAGCUCUAGAUUUCCCAGGUUGGACACUCGACGAAAGGCACACCUGCUGCAGCAGGUUCUGACACACCUGAGCCAUACAUUGCCAUCAGAGAACCCUCAGCGAGGUAGCCUUUGUUUACAGUCUAGUUUCUAGAGGGCAGUAGGACUUCCAUGCUGGGGCUGGCCUAUCUCCUGAUGAAAGAUUACAGUGCCAUCUCCUUCCCAUAGUUCUGUGUCUGCCCUCCCUCUUGCGGUCGCACUAGUGUGGAAUUCUCGGGUGUCAAGG
B2: ENSMUSG00000029636.242|Wasf3 (ssRNA)
RNA: GGGAGUUCUACAGUCCGACGAUCGCUUCGAUAUCCGCAUGCUACAUUGUGUCAGUUGACAGGGAAUGCCUGUGGGAUAAUUAAAAAUGGUUUUUGCUCAUGAGUUUGGGAUGUCACCCAGCCGCCCACAUCGCCUGCUAUGUGUGUGGACGCCUGUCCGCUUGGCCAGCUAUCCUGUAACACCUGCCAGUAGUAGGUUUUCCUCAUGUCACUAUGACAGUGAAAGCCCAUGUGCAAGCCCCUCCCUACGCCCUGCUUUGGCGUGUGUCUGAGUGCUCUGUGCUGCGCCAUGGCCAUCCUGGAGCUCUUGCGGUCGCACUAGUGUGGAAUUCUCGGGUGUCAAGG
B3: ENSMUSG00000028439.73|Fam219a|190:194 (ssRNA)
RNA: GGGAGUUCUACAGUCCGACGAUCGCUUCGAUAUCCGCAUGCUAGUAAGCGUUGGGUGAAGGGAUCACAGGGCCGGAAGGUUGGCCCCAGCCAGUGAAGCCAUGAAUCCCCCCCAAGCCCGGCUUGGAAAGGAAGGAAAGGGGUUUUGAGAAGAAAAGGAUCCAAGCAAUGGGGGCAGUUCUCACACCUCAGAGCCCCUCUCCCCAAACCCUGUGCCAGCCCAUAUACCUAUUACACAUUUCCCCUCAUCUCCAGAUGGGAAGCCUGGCAGCGCUGUCCAAAGGGAUACUGUCUCUCCAUUAGACUCUUGCGGUCGCACUAGUGUGGAAUUCUCGGGUGUCAAGG
B4: ENSMUSG00000028439.186|Fam219a (ssRNA)
RNA: GGGAGUUCUACAGUCCGACGAUCGCUUCGAUAUCCGCAUGCUAUAUGUGUGUGCGUGUGUGUGUGUGUGUGUUGUACCCGAGUGUGUGUUGAGCCUAUCUGUCCAGGGAACCAGAUUGGUGUCCGAGAUGAGGAAAUGGCUGUGGCCUGGGAAAUCAGUGAGAGGCCGCUUGGGAAUGAGAAUGCAGUGGACUGAAAGCACAGCCUGGCCAUCUGGAACCUGGGUUCUGGUCCCAGCCUCGGCAUUCUCCCUGAGCUCCUAAGCAAUUCCCAGGCUUCUCUAGGGCUUCAGUUCUCACAACUGCUCUUGCGGUCGCACUAGUGUGGAAUUCUCGGGUGUCAAGG
B5: ENSMUSG00000061578.501|Ksr2|23:28;195:201 (ssRNA)
RNA: GGGAGUUCUACAGUCCGACGAUCGCUUCGAUAUCCGCAUGCUACUCCCAAGUGCUGGGAUUAAAGCACACAACCACCAUUGCAAUCUUGAACUCUUGACCAAUAGAAAUCCUAGACUAGUGUUGCUAGGCAACUGACUGUAUUCAGGACACCCAGGGUGGGAGGUGGAUGGAGCUCUUGCCUAACACACACCAAGCCCCAAGUUCCAUCCCCAGUCCCACACAAACCAGAUAUGAUGCACACACCCUAUGUCCCCCACACACGAGAGAGCUGGAGGCAGGAGGAUCAGAAGUUCAGGGCCAUCCUCUUGCGGUCGCACUAGUGUGGAAUUCUCGGGUGUCAAGG
B6: ENSMUSG00000028439.184|Fam219a|6:22;24:41;51:58 (ssRNA)
RNA: GGGAGUUCUACAGUCCGACGAUCGCUUCGAUAUCCGCAUGCUAUGUGCCACACACAUACACACACCCACACACACACACACACAUGUACCCGACACACACAUGAGCCUAUCUGUCCAGGGAACCAGAUUGGUGUCCGAGAUGAGGAAAUGGCUGUGGCCUGGGAAAUCAGUGAGAGGCCGCUUGGGAAUGAGAAUGCAGUGGACUGAAAGCACAGCCUGGCCAUCUGGAACCUGGGUUCUGGUCCCAGCCUCGGCAUUCUCCCUGAGCUCCUAAGCAAUUCCCAGGCUUCUCUAGGGCUUCAGCUCUUGCGGUCGCACUAGUGUGGAAUUCUCGGGUGUCAAGG
B7: ENSMUSG00000061578.500|Ksr2|29:34;201:207 (ssRNA)
RNA: GGGAGUUCUACAGUCCGACGAUCGCUUCGAUAUCCGCAUGCUACUCUGCCUCCCAAGUGCUGGGAUUAAAGCACACAACCACCAUUGCAAUCUUGAACUCUUGACCAAUAGAAAUCCUAGACUAGUGUUGCUAGGCAACUGACUGUAUUCAGGACACCCAGGGUGGGAGGUGGAUGGAGCUCUUGCCUAACACACACCAAGCCCCAAGUUCCAUCCCCAGUCCCACACAAACCAGAUAUGAUGCACACACCCUAUGUCCCCCACACACGAGAGAGCUGGAGGCAGGAGGAUCAGAAGUUCAGGCUCUUGCGGUCGCACUAGUGUGGAAUUCUCGGGUGUCAAGG
B8: ENSMUSG00000028439.185|Fam219a (ssRNA)
RNA: GGGAGUUCUACAGUCCGACGAUCGCUUCGAUAUCCGCAUGCUAUGUGUGUAUGUGUGUGCGUGUGUGUGUGUGUGUGUUGUACCCGAGUGUGUGUUGAGCCUAUCUGUCCAGGGAACCAGAUUGGUGUCCGAGAUGAGGAAAUGGCUGUGGCCUGGGAAAUCAGUGAGAGGCCGCUUGGGAAUGAGAAUGCAGUGGACUGAAAGCACAGCCUGGCCAUCUGGAACCUGGGUUCUGGUCCCAGCCUCGGCAUUCUCCCUGAGCUCCUAAGCAAUUCCCAGGCUUCUCUAGGGCUUCAGUUCUCACUCUUGCGGUCGCACUAGUGUGGAAUUCUCGGGUGUCAAGG
B9: ENSMUSG00000028439.189|Fam219a (ssRNA)
RNA: GGGAGUUCUACAGUCCGACGAUCGCUUCGAUAUCCGCAUGCUAUGUGUGUGUGUUGUACCCGAGUGUGUGUUGAGCCUAUCUGUCCAGGGAACCAGAUUGGUGUCCGAGAUGAGGAAAUGGCUGUGGCCUGGGAAAUCAGUGAGAGGCCGCUUGGGAAUGAGAAUGCAGUGGACUGAAAGCACAGCCUGGCCAUCUGGAACCUGGGUUCUGGUCCCAGCCUCGGCAUUCUCCCUGAGCUCCUAAGCAAUUCCCAGGCUUCUCUAGGGCUUCAGUUCUCACAACUGGAAAAUAAAGAGUAGCUGCUCUUGCGGUCGCACUAGUGUGGAAUUCUCGGGUGUCAAGG
B10: ENSMUSG00000028439.187|Fam219a|6:23;33:40 (ssRNA)
RNA: GGGAGUUCUACAGUCCGACGAUCGCUUCGAUAUCCGCAUGCUAUGUGCCACACACACACACACACAUGUACCCGACACACACAUGAGCCUAUCUGUCCAGGGAACCAGAUUGGUGUCCGAGAUGAGGAAAUGGCUGUGGCCUGGGAAAUCAGUGAGAGGCCGCUUGGGAAUGAGAAUGCAGUGGACUGAAAGCACAGCCUGGCCAUCUGGAACCUGGGUUCUGGUCCCAGCCUCGGCAUUCUCCCUGAGCUCCUAAGCAAUUCCCAGGCUUCUCUAGGGCUUCAGUUCUCACAACUGGAAAAUCUCUUGCGGUCGCACUAGUGUGGAAUUCUCGGGUGUCAAGG
B11: ENSMUSG00000061578.502|Ksr2|17:22;189:195 (ssRNA)
RNA: GGGAGUUCUACAGUCCGACGAUCGCUUCGAUAUCCGCAUGCUAAGUGCUGGGAUUAAAGCACACAACCACCAUUGCAAUCUUGAACUCUUGACCAAUAGAAAUCCUAGACUAGUGUUGCUAGGCAACUGACUGUAUUCAGGACACCCAGGGUGGGAGGUGGAUGGAGCUCUUGCCUAACACACACCAAGCCCCAAGUUCCAUCCCCAGUCCCACACAAACCAGAUAUGAUGCACACACCCUAUGUCCCCCACACACGAGAGAGCUGGAGGCAGGAGGAUCAGAAGUUCAGGGCCAUCCUUAAUCUCUUGCGGUCGCACUAGUGUGGAAUUCUCGGGUGUCAAGG
B12: ENSMUSG00000028439.184|Fam219a (ssRNA)
RNA: GGGAGUUCUACAGUCCGACGAUCGCUUCGAUAUCCGCAUGCUAUGUGCGUGUGUGUAUGUGUGUGCGUGUGUGUGUGUGUGUGUUGUACCCGAGUGUGUGUUGAGCCUAUCUGUCCAGGGAACCAGAUUGGUGUCCGAGAUGAGGAAAUGGCUGUGGCCUGGGAAAUCAGUGAGAGGCCGCUUGGGAAUGAGAAUGCAGUGGACUGAAAGCACAGCCUGGCCAUCUGGAACCUGGGUUCUGGUCCCAGCCUCGGCAUUCUCCCUGAGCUCCUAAGCAAUUCCCAGGCUUCUCUAGGGCUUCAGCUCUUGCGGUCGCACUAGUGUGGAAUUCUCGGGUGUCAAGG
B13: ENSMUSG00000028439.187|Fam219a (ssRNA)
RNA: GGGAGUUCUACAGUCCGACGAUCGCUUCGAUAUCCGCAUGCUAUGUGCGUGUGUGUGUGUGUGUGUUGUACCCGAGUGUGUGUUGAGCCUAUCUGUCCAGGGAACCAGAUUGGUGUCCGAGAUGAGGAAAUGGCUGUGGCCUGGGAAAUCAGUGAGAGGCCGCUUGGGAAUGAGAAUGCAGUGGACUGAAAGCACAGCCUGGCCAUCUGGAACCUGGGUUCUGGUCCCAGCCUCGGCAUUCUCCCUGAGCUCCUAAGCAAUUCCCAGGCUUCUCUAGGGCUUCAGUUCUCACAACUGGAAAAUCUCUUGCGGUCGCACUAGUGUGGAAUUCUCGGGUGUCAAGG
B14: ENSMUSG00000028439.185|Fam219a|1:16;18:35;45:52 (ssRNA)
RNA: GGGAGUUCUACAGUCCGACGAUCGCUUCGAUAUCCGCAUGCUAACACACAUACACACACCCACACACACACACACACAUGUACCCGACACACACAUGAGCCUAUCUGUCCAGGGAACCAGAUUGGUGUCCGAGAUGAGGAAAUGGCUGUGGCCUGGGAAAUCAGUGAGAGGCCGCUUGGGAAUGAGAAUGCAGUGGACUGAAAGCACAGCCUGGCCAUCUGGAACCUGGGUUCUGGUCCCAGCCUCGGCAUUCUCCCUGAGCUCCUAAGCAAUUCCCAGGCUUCUCUAGGGCUUCAGUUCUCACUCUUGCGGUCGCACUAGUGUGGAAUUCUCGGGUGUCAAGG
B15: ENSMUSG00000028439.188|Fam219a (ssRNA)
RNA: GGGAGUUCUACAGUCCGACGAUCGCUUCGAUAUCCGCAUGCUAUGUGUGUGUGUGUGUGUUGUACCCGAGUGUGUGUUGAGCCUAUCUGUCCAGGGAACCAGAUUGGUGUCCGAGAUGAGGAAAUGGCUGUGGCCUGGGAAAUCAGUGAGAGGCCGCUUGGGAAUGAGAAUGCAGUGGACUGAAAGCACAGCCUGGCCAUCUGGAACCUGGGUUCUGGUCCCAGCCUCGGCAUUCUCCCUGAGCUCCUAAGCAAUUCCCAGGCUUCUCUAGGGCUUCAGUUCUCACAACUGGAAAAUAAAGAGCUCUUGCGGUCGCACUAGUGUGGAAUUCUCGGGUGUCAAGG

Each binder was assayed against TDP-43 (Homo sapiens, UniProt Q13148 1-414) (assay: RNA Bind-n-Seq with designed 260-mer pool; 25 mM Tris-HCl, 150 mM KCl, 3 mM MgCl2, BSA (printed 500 mg/mL), 20 units/mL SUPERase IN; pH not stated; 500 nM RNA pool, 1 h, 4 C; TDP-43 5, 50, 500 nM; high values mean tight binding). Settings: protein: recombinant; tags: SBP (GST cleaved off with PreScission; pGEX-GST-SBP).
Sequence of TDP-43 (Q13148 whole entry): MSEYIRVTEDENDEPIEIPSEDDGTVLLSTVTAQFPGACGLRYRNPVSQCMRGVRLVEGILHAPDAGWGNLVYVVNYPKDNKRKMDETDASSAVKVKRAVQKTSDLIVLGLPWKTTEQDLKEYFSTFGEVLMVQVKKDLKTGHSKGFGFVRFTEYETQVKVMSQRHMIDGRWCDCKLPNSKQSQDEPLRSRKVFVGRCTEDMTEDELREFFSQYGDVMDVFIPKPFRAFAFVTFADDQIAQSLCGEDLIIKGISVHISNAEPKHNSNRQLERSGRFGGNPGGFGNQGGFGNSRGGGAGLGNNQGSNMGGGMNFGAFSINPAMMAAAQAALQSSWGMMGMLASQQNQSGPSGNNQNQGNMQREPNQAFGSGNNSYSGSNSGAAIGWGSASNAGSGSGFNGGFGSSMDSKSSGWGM
How it was run: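 An in vitro-transcribed pool of 260-nt 3′ UTR oligos (500 nM) was incubated for 1 h at 4 °C with recombinant SBP-tagged TDP-43 at 5, 50 or 500 nM held on streptavidin beads. The buffer contained 25 mM Tris-HCl, 150 mM KCl, 3 mM MgCl2, BSA and SUPERase IN. Biotin-eluted bound RNA was sequenced, and binding, R, is each oligo's normalized read abundance in the bound sample over that in input.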

Row | Binder | binding signal
1 | B1 | 0.856 R (bound/input frequency ratio)
2 | B2 | 0.663 R (bound/input frequency ratio)
3 | B3 | 0.449 R (bound/input frequency ratio)
4 | B4 | 6.13 R (bound/input frequency ratio)
5 | B5 | 6.59 R (bound/input frequency ratio)
6 | B6 | 2.43 R (bound/input frequency ratio)
7 | B7 | 3.25 R (bound/input frequency ratio)
8 | B8 | 7.73 R (bound/input frequency ratio)
9 | B9 | 1.86 R (bound/input frequency ratio)
10 | B10 | 1.44 R (bound/input frequency ratio)
11 | B11 | 3.46 R (bound/input frequency ratio)
12 | B12 | 7.33 R (bound/input frequency ratio)
13 | B13 | 6.68 R (bound/input frequency ratio)
14 | B14 | 2.5 R (bound/input frequency ratio)
15 | B15 | 4.17 R (bound/input frequency ratio)
